# Only some compounds are listed: those with a hit (about 10% of all), similar ones and a draw of the others.
# GLS inh = glutaminase GLS (human) inhibition; AID 624170; Potency, µM (top dose mostly 45.5 µM), for inactives: top-dose activity change, negative = inhibition, most hits filed as inhibitors; hit rate 0.21% among 410,000; GLS enzymatic activity, qHTS titration; also: % is scaled to controls: 0 for no effect and ±100 for the full control effect
#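 Human kidney-isoform GLS in 45 mM KH2PO4 pH 8.2, 0.02% Tween-20, with compound, started with 1mM L-Glutamine (added stock). Glutamate oxidase/HRP/Amplex red coupled fluorescence read at start and after 30 min at RT.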
# HP1b binding inh = inhibitors of HP1-beta chromodomain binding to methylated histone tails. P83916. AlphaScreen HP1-beta / biotin-H3K9me3 peptide binding. Potency, µM (highest dose often 114 µM), inactives show at the highest dose activity change, negative = inhibition, actives largely listed as inhibitors. hit rate 0.56% among 390,000; also: nearly all actives have a fitted effect of over 70% in size
# Target sequence (P83916 whole entry, looked up): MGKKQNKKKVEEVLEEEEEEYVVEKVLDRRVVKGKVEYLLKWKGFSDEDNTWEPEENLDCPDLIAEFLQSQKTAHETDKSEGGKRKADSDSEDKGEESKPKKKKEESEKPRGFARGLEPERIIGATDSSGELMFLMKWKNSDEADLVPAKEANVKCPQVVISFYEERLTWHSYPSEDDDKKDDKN
#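 AlphaScreen: HP1-beta (50 nM) preformed 30 min with biotin-H3(1-18)K9me3 peptide (50 nM) in PBS pH 7.4, 0.01% Tween-20. Compound added for 30 min at RT, then streptavidin donor/nickel chelate acceptor beads (10 ug/mL) for 30 min.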
# L3MBTL1 inh = inhibitors of human L3MBTL1; Potency, µM (doses to about 57.1 µM), without a hit: at the highest dose activity, negative = inhibition, most hits filed as inhibitors; hit rate 0.66% among 230,000; AlphaScreen L3MBTL1–H3K9me1 peptide binding; Q9Y468; also: % is scaled to controls: 0 for no effect and ±100 for the full control effect; nearly all actives have a fitted effect of over 60% in size
#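 L3MBTL1 50 nM + b-AHA-H3(1-15)K9me1 75 nM, 30 min RT; compound added, 30 min RT; streptavidin donor/Ni-chelate acceptor beads 10 ug/mL each final, 30 min RT dark; AlphaScreen read.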
# G9a inh = inhibitors of human histone lysine methyltransferase G9a; Q96KQ7; G9a H3K9 monomethylation, AlphaScreen, 2 h; Potency, µM (highest dose often 102 µM), for the others: top-dose activity, negative = inhibition, actives largely listed as inhibitors; hit rate 8.8% among 350,000; AID 504332; also: % is scaled to controls: 0 for no effect and ±100 for the full control effect; nearly all actives have a fitted effect of over 75% in size
# Target sequence (Q96KQ7 913-1193 limits assumed): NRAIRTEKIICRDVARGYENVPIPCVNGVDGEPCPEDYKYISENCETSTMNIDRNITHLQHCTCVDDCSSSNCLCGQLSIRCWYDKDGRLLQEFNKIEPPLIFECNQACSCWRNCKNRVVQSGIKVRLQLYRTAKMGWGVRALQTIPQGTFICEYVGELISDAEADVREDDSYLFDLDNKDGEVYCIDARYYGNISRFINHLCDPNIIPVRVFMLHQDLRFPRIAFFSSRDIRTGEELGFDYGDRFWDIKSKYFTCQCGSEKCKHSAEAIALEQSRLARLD
#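 Chemiluminescent proximity detection of H3K9 monomethylation, read after 10 min bead incubation in the dark. Reaction: 20 nM G9a, 500 nM biotin-H3K9 peptide, 20 uM SAM cofactor, 2 h, room temperature, following 15 min enzyme-compound preincubation.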
# JMJD2A Tudor inh = blocks the human JMJD2A Tudor domain; AlphaScreen JMJD2A-Tudor / H3K4me3 peptide binding; hit rate 4.4% among 390,000; Potency, µM (highest dose often 114 µM), without a hit: top-dose activity change, negative = inhibition, usual class: inhibitors; AID 504339; also: % is scaled to controls: 0 for no effect and ±100 for the full control effect; nearly all actives have a fitted effect of over 50% in size
# BAZ2B inh = BAZ2B (human) inhibition | AlphaScreen BAZ2B-H3K14Ac peptide displacement | Q9UIF8 | Potency, µM (top dose mostly 114 µM), for the others: at the top dose activity change, negative = inhibition, most hits filed as inhibitors | hit rate 4.4% among 360,000; also: % is scaled to controls: 0 for no effect and ±100 for the full control effect; nearly all actives have a fitted effect of over 60% in size
#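 AlphaScreen luminescence quantifies BAZ2B engagement of H3K14Ac peptide; the protein and biotinylated peptide are both at 50 nM final, buffer PBS pH 7.4 with 0.01% Tween-20, all steps at room temperature.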
# Active calls of the source: *; ? = inconclusive; / = not tested or not shown; ! = repeats disagree; [ ] = dose if it differs, or a comment. Calls follow the shape of the dose curve; as a rule, active = well fitted curve in the direction sought with a large enough effect; inconclusive = small, poorly fitted or top-dose-only effect, or another doubt; inactive = no such curve, though single readings can be large; an effect the other way counts as inactive or inconclusive. Potency is read from the fitted curve at half-maximal effect.
SMILES,GLS inh,HP1b binding inh,L3MBTL1 inh,G9a inh,JMJD2A Tudor inh,BAZ2B inh
CCN(CC)c1ccc(/C=N/NC(=O)OC(C)(C)C)cc1,2.9%,-0.5%,-12.2%,50.1µM*,-20.3%,?
CCC/C=C1\CCCOC(C(=O)NCc2ccccc2)(C(F)(F)F)C1 (stereo unspecified),/,5.6%,/,/,-2.8%,/
COc1ccc(C(=O)C(/C=N/O)=N/Nc2ccc(F)cc2)cc1,-1.3%,20.0%,?,17.8µM*,-16.5%,?
CCN(C(=O)Cn1c(SCc2ccccc2F)nc2cccnc21)c1ccccc1,-3.8%,24.5%,/,-54.8%[59 µM],-20.8%,-6.0%
CCOC(=O)Cc1c(C)nc2c(-c3ccc(OC)c(OC)c3)c(C)nn2c1C,-1.1%,21.9%,/,?,-17.2%,-22.3%
Cc1ccnc(Nc2nc(-c3ccccc3)cs2)c1,-2.2%,67.1%,1.1%,-2.4%,-9.3%,-19.0%
C/C(=N\Nc1nc2ccccc2[nH]1)c1ccccn1,/,/,/,6.2%,/,20µM*
O=S(=O)(Nc1cccc2ncccc12)c1cccs1,1.1%,31.0%,-20.9%,28.0%[59 µM],56.2µM*,56.2µM*
CC(C(=O)N(C)Cc1cccc(F)c1)N1CCN(S(=O)(=O)c2ccc3c(c2)OCCCO3)CC1 (stereo unspecified),3.1%,22.5%,5.9%,39.8µM*,-15.9%,8.7%
Cc1ccc(-n2c(COc3cccc(C)c3)n[nH]c2=S)cc1,-6.3%,45.0%,-14.6%,4.47µM*,-20.9%,-30.2%
COCCn1nnnc1C(c1ccc(Cl)cc1)N1CCN(C(=O)c2ccco2)CC1 (stereo unspecified),-3.0%,42.0%,/,56.2µM*,44.7µM*,-2.2%
Cc1ccc(C2=NN(CC(=O)NCCc3ccccc3)C(=O)CC2)cc1,5.6%,-9.4%,/,-9.7%[59 µM],-20.8%,-10.1%
N#CC(c1ccccc1)c1ccc2c(C(F)(F)F)cc(C(F)(F)F)nc2n1 (stereo unspecified),-7.0%,14.1µM*,/,10µM*,44.7µM*,10µM*
COc1cccc(NC(=O)C2C3C=CC(O3)C2C(=O)O)c1 (stereo unspecified),-3.1%,40.8%,-3.3%,/,-5.5%,-36.9%
CCOC(=O)c1c(-c2cccc([N+](=O)[O-])c2)csc1N,38.8%,-23.9%,-5.9%,?,?,50.1µM*
COc1ccccc1/C=C/C(=O)c1cc(Br)ccc1OC(=O)c1ccco1,7.5%,-30.3%,/,/,56.2µM*,/
COc1cccc(CNC(=O)Cn2c(=O)oc3cc(S(=O)(=O)N4CCCC4)ccc32)c1,-1.1%,8.9%,/,0.5%[59 µM],-17.1%,-1.2%
Cc1nc(SCC(=O)Nc2nc3ccccc3s2)n[nH]1,4.9%,32.6%,/,79.4µM*,-7.6%,-1.4%
Cc1ccc(CNC(=O)C2CCCN(S(=O)(=O)c3cn(C)cn3)C2)cc1 (stereo unspecified),-5.0%,?,/,2.7%[59 µM],-22.2%,-2.8%
COc1ccc(-c2nc3ccccc3nc2-c2ccccc2)cc1OC,-8.1%,203.9%,39.2%,144.3%,93.8%,70.5%
Clc1cccc(OCCN2CCCC2)c1,3.7%,26.2%,-0.9%,?,-9.5%,-0.6%
CCNC(=O)CC1SC(=Nc2cccc3ccccc23)N(C)C1=O (stereo unspecified),-1.6%,16.1%,1.6%,50.1µM*,-13.7%,2.8%
Cc1cc(C)c(NC(=O)CN2CCN3CCCC3C2)c(C)c1 (stereo unspecified),9.5%,17.8%,-9.5%,11.2µM*,-9.7%,-5.8%
C(=N\Nc1ccccc1)/c1ccc(N2CCOCC2)cc1,3.1%,1.6%,-8.3%,3.98µM*,?,-33.2%[57.1 µM]
CC(C)(C)c1ccccc1OCCCCCNCCO,-0.4%,?,1.8%,?,3.16µM*,?
SMILES,GLS inh,HP1b binding inh,L3MBTL1 inh,G9a inh,JMJD2A Tudor inh,BAZ2B inh
Cc1ccc(N2C(=O)C3C(C2=O)C(C(=O)c2ccc(Cl)cc2)N2CCCC32)cc1 (stereo unspecified),-5.4%,63.3%,/,?,-10.3%[11.4 µM],?
COc1cccc(C(=O)NCC2CCN(c3ccc(S(=O)(=O)N4CCOCC4)cc3)CC2)c1,-7.7%,8.7%,-3.0%,10.1%,0.9%,7.9%
COCC(C)NCc1ccc(C)cc1C (stereo unspecified),3.9%,-26.8%,7.0%,11.2µM*,4.47µM*,-33.1%
COCc1ccc(C(=O)N2CCCC(Nc3ccc(C(C)C)cc3)C2)s1 (stereo unspecified),1.0%,?,/,6.4%,?,3.3%
CCCCn1c(=O)[nH]c2nc3cc(NC(C)=O)ccc3nc2c1=O,-0.3%,-5.1%,/,/,-16.3%,?
N#Cc1c(NC(=S)NC(=O)c2ccccc2)sc2c1CCCCC2,/,?,/,/,-35.5%,/
CCN(CC)CCOC(=O)c1ccc(N/C=C(/C#N)c2nc(-c3ccc4c(c3)OCO4)cs2)cc1,-5.3%,31.6µM*,/,?,39.8µM*,?
COC(=O)c1cc2sccc2n1CC(=O)Nc1ccc(OC)c(OC)c1,2.6%,11.7%,/,-24.9%[59 µM],-19.6%,-6.6%
COc1ccc(Cl)cc1-c1nc(-c2ccc(NC(=O)c3ccncc3)cc2)no1,0.0%,38.6%,/,/,-5.0%,/
c1ccc(Oc2cccc(OCCCn3cncn3)c2)cc1,3.0%,46.1%,/,6.8%[12.7 µM],-6.1%,10.7%
O=C(COC(=O)c1ccc2c(c1[N+](=O)[O-])C(=O)c1ccccc1C2=O)NC1CC1,0.2%,36.7%,-4.8%,35.5µM*,-16.0%,-10.3%
O=C(O)Cn1c(=O)c2c3c(sc2n(Cc2ccccc2)c1=O)CCCC3,5.7%,58.8%,/,-34.3%,0.3%,89.1µM*
Fc1cc2nccnc2cc1N1CCSCC1,-10.5%,37.6%,-10.4%,30.4%[12.7 µM],-9.0%,17.4%
CCCCCn1ncc2c3sc(C)cc3n(C)c2c1=O,/,/,/,/,16.4%,/
CCc1ccccc1NC(=O)Cn1nc(N2CCN(c3ccccc3OC)CC2)ccc1=O,2.9%,16.4%,/,-6.8%[59 µM],-24.4%,-22.7%
CCc1nnc(NC(=O)CSc2nnc(-c3cc4ccccc4cc3O)n2CC)s1,39.8%,11.8%,0.7%,28.2µM*,0.8%,0.8%
COC(=O)c1ccc(-c2nc(O)c(C)s2)cc1,-14.8%,?,7.6%,7.08µM*,-28.7%,?
